MRP reversal: MRP-mediated drug resistance reversal; H69AR cells + 2 uM doxorubicin, CellTiter-Glo, 72 h; differential viability (reversal), % at 10 µM; hit rate 0.04% among 85,000; AID 602;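 active means viability drop by adding the cancer drug above about 55%, with treated viability meeting a 40% cutoff, limit read from the data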;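 further: viability without doxorubicin minus viability with 2 µM doxorubicin for each compound; larger differential means the compound sensitizes cells more to doxorubicin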
sEH inh: inhibitors of human soluble epoxide hydrolase; inhibition, % at 2 µM; recombinant human sEH enzymatic activity assay; hit rate 0.34% among 91,000; P34913; AID 707; in the data active means inhibition above about 80%
Target sequence (P34913 whole entry, looked up): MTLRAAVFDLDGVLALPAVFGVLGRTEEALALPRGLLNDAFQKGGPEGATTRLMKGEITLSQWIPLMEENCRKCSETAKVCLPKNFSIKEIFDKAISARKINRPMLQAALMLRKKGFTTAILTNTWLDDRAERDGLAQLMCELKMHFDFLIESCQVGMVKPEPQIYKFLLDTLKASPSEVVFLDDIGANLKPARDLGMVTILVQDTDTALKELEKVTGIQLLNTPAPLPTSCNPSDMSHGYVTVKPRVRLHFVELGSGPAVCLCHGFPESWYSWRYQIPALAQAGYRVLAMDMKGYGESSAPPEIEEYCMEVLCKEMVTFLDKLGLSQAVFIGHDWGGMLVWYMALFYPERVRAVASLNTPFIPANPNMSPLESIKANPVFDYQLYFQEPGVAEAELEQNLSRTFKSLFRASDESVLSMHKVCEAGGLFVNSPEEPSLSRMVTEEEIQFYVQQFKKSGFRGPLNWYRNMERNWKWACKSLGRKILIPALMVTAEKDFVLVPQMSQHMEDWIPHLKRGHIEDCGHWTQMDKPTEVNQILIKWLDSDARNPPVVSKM
MRP-1 activ: activates MRP-1. H69AR cells + doxorubicin, viability rescue, CellTiter-Glo. viability increase, % at 10 µM. hit rate 0.61% among 140,000;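 active means viability gain under doxorubicin at or above a set limit, the compound median plus 3 SD, cut at about 4.7% in these data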;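 further: MRP-1 overexpressing cells given doxorubicin 25 µM after compound pretreatment; 18-22 h compound pretreatment then 72 h with doxorubicin before readout; 0% = doxorubicin-only wells and 100% = vehicle-treated cells without doxorubicin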
sEH activator: activators of human soluble epoxide hydrolase; purified human sEH enzymatic activity, activator screen; hit rate 0.04% among 91,000; AID 717; activation, % at 2 µM; P34913; in the data active means activation above about 37%
Calb biofilm kill: kills Candida albicans biofilms; C. albicans biofilm + clotrimazole, Alamar Blue; inhibition, % at 6 µM; hit rate 0.14% among 85,000; AID 834;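 active means inhibition above 20%; inactive means inhibition below 20%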;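 further: preformed 24 hr biofilms exposed to compound for 48 hr; 0% = biofilm without compound and 100% = blank killed by clotrimazole plus chlorhexidine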
Numbers without * were called inactive; . = not tested or not shown. Sampled rows, rich in hits. Any-hit rate of the full collection: about 0.87%.

SMILES | MRP reversal | sEH inh | MRP-1 activ | sEH activator | Calb biofilm kill
Cc1c(Cl)c([N+](=O)[O-])nn1Cc1ccc(C(=O)N/N=C\c2cccc(Br)c2)o1 | . | 95.6* | -2.7 | -95.5 | .
CCc1ccc(/C(C)=N/Nc2cc(Cl)nc(C)n2)cc1 | . | 0.1 | 7.9* | 2.8 | .
CCc1ccc(N(C)S(=O)(=O)c2ccc3[nH]cc(C(=O)NCCN4CCOCC4)c(=O)c3c2)cc1 | 9.3 | -4.5 | -1.6 | 1.4 | 46.4*
COC(=O)c1[nH]c2cccc(OC)c2c1NC(=O)CCN1CCN(c2cccc(Cl)c2)CC1 | 42.9 | -113.1 | -4.5 | 114.4* | 3.2
CCc1noc(C)c1C(=O)Nc1nc(-c2cc(C)ccc2C)c(C)s1 | . | 3.0 | 5.5* | -0.5 | .
O=C(Cc1ccc(Cl)cc1)Nc1ccc(N2CCN(C(=O)c3ccco3)CC2)c(Cl)c1 | 3.7 | 86.0* | 0.4 | -85.8 | 3.1
O=[N+]([O-])c1cccc(/C=N\N2CCN(Cc3ccccc3Cl)CC2)c1 | 12.9 | 11.7 | 4.8* | -8.8 | 4.0
C/C(=N\Nc1cc(Cl)nc(C)n1)c1ccccc1 | . | 10.2 | 0.2 | -11.8 | .
CCNC(=O)CN(C1CCCCC1)S(C)(=O)=O | . | . | -2.0 | . | .
O=C(NN1C(=O)/C(=C/c2cccnc2)SC1=S)C(c1ccccc1)c1ccccc1 | . | -3.9 | 2.7 | 6.8 | .
CCc1noc(C)c1C(=O)Nc1ncc(C)s1 | 21.0 | 0.0 | 0.1 | 3.0 | 5.9
CC(C)(C)c1ccc(S(=O)(=O)N2CCCCC2)cc1 | . | . | -2.5 | . | .
Cc1onc(-c2ccccc2Cl)c1C(=O)Nc1sc2c(c1C(N)=O)CCC(C)C2 (stereo not given) | 10.8 | 4.5 | 4.8* | -2.1 | 5.5
O=C1c2cccc3cccc(c23)C(=O)N1c1ccncc1 | -10.7 | 11.2 | 5.7* | -6.7 | 3.0
O=C(CCN1C(=O)/C(=C/c2ccccc2)SC1=S)NNC(=O)c1cccnc1 | . | . | 6.6* | . | .
O=C(Nc1ccc(N2CCCC2)c(Cl)c1)c1ccco1 | 8.9 | . | 4.9* | . | -2.0
CCOC(=S)NC(=O)c1sc2ccccc2c1Cl | . | 1.2 | 8.5* | -3.0 | .
COc1ccc(C2CC(c3ccccc3)=NN2C(=O)COC(=O)c2cccnc2Cl)cc1 (stereo not given) | . | . | 5.4* | . | .
O=C(Nc1ccc(CCC(=O)N2CCCC2)cc1)c1ncn[nH]1 | 0.2 | 1.1 | -3.1 | -0.1 | 2.2
Cc1nc2cc(NC(=O)NCCC3=CCCCC3)ccc2o1 | 1.4 | 81.3* | 1.0 | -81.4 | 4.8
O=C(NCc1ccccc1)C(c1ccc(O)cc1)N(C(=O)Cn1nnc(-c2cccs2)n1)c1ccc2c(c1)OCCO2 (stereo not given) | -8.3 | -3.0 | 5.8* | 8.3 | -8.5
COC(=O)c1c(NC(=O)c2cccs2)sc2c1CCC(C)C2 (stereo not given) | -6.9 | . | -0.1 | . | 3.3
CC(C)NC(=S)N/N=C/c1cc(Br)ccc1O | . | . | 5.0* | . | .
C=CCn1c(COc2ccc(Cl)cc2)nnc1SCC(=O)N/N=C/c1cccc(O)c1 | . | 10.7 | 2.9 | -10.6 | .
Cc1ccccc1-n1c(-c2ccc(Cl)cc2)cnc1SCC(=O)NC1CCS(=O)(=O)C1 (stereo not given) | . | . | -3.1 | . | .
SMILES | MRP reversal | sEH inh | MRP-1 activ | sEH activator | Calb biofilm kill
Fc1ccc(-n2nnnc2-c2cnc(-c3cccs3)nc2C(F)(F)F)cc1 | . | 5.2 | 5.1* | -5.2 | .
O=C(CCC1CCCCC1)NNC(=O)NC12CC3CC(CC(C3)C1)C2 | . | 83.8* | -2.0 | -83.6 | .
O=C(CC(=O)N/N=C/c1ccccc1O)NCc1cccnc1 | . | . | 5.5* | . | .
O=C(CCc1ccccc1)N/N=C/c1cc(Br)ccc1O | . | . | 6.4* | . | .
COc1cccc([C@@H]2Oc3ccc(Br)cc3C(=O)[C@H]2OC(=O)NC2CCCC2)c1 | . | . | -2.1 | . | .
CC(/C=C1\SC(=S)N(CCCC(=O)Nc2ccc(C(=O)O)c(O)c2)C1=O)=C\c1ccccc1 | . | . | 4.8* | . | .
O=C(CCN1C(=O)/C(=C/c2ccc(F)cc2)SC1=S)NNC(=O)c1cccnc1 | . | . | 3.5 | . | .
CC(C)CCC(C)N=Cc1c(O)n(Cc2ccccc2)c(=O)c2ccccc12 (stereo not given) | -4.5 | -4.0 | -0.5 | 6.2 | 7.6
Cc1ccc2oc(=O)c3cnn(CC(=O)Nc4cc(-c5cccc(F)c5)no4)c3c2c1 | . | . | -3.5 | . | .
CC(C)(C)c1ccc(CNc2cc(N3CCOCC3)ccc2[N+](=O)[O-])cc1 | . | -3.0 | -1.7 | 5.0 | .
Cc1ccc(/C=C2\SC(=S)N(CCC(=O)NNC(=O)c3cccnc3)C2=O)cc1 | . | . | 8.7* | . | .
COc1ccc(/C=N/Nc2cc(OC)ncn2)cc1 | . | . | 5.4* | . | .
Cc1nc2ccccc2c(=O)n1/N=C/c1ccc(O)cc1 | 8.3 | -8.8 | -2.6 | 8.4 | 9.1
CC(C)Oc1cccc(C(=O)NC(=S)Nc2cccc(NC(=O)c3ccccc3Cl)c2)c1 | . | . | -2.2 | . | .
COc1ccc(NC(=O)CSc2nnc(NC(=O)c3ccc(S(=O)(=O)N4CCOCC4)cc3)s2)cc1 | . | . | -1.4 | . | .
O=C(Nc1nc(COc2ccccc2)cs1)c1ccccc1F | . | . | 5.3* | . | .
COc1ccc(Cn2c(O)c(C=Nc3ccc(OC)cc3)c3ccccc3c2=O)cc1 | . | . | 6.4* | . | .
CCN(CC)S(=O)(=O)c1cccc(NC(=O)c2ccc(-n3nc(C)cc3C)cc2)c1 | . | . | 0.7 | . | .
O=C(COC(=O)[C@H](Cc1ccccc1)NC(=O)c1ccco1)NCc1ccccc1 | . | 13.2 | -0.5 | -12.5 | .
COc1ccc(OC)c(-c2cc(C(=O)Nc3c(C)nn(Cc4ccccc4C)c3C)no2)c1 | 2.1 | -7.5 | 9.3* | 7.8 | 8.1
O=C(NN1C(=O)/C(=C\c2cccnc2)SC1=S)C(c1ccccc1)c1ccccc1 | . | . | 5.5* | . | .
O=C(CN(C1CCCCC1)C1CCCCC1)N1CCc2ccccc2C1 | . | -1.5 | -1.3 | 3.1 | .
Cc1ccc(CNC(=O)C(=O)NCC(c2ccco2)N2CCOCC2)cc1 (stereo not given) | . | . | 1.5 | . | .
CC(C)c1nnc(NC(=O)CSc2ncn[nH]2)s1 | -9.1 | -5.7 | 4.8* | 6.3 | -1.9
c1ccc(OCCOCCN2CCOCC2)cc1 | 2.1 | 7.9 | 0.1 | -10.5 | 62.5*
SMILES | MRP reversal | sEH inh | MRP-1 activ | sEH activator | Calb biofilm kill
COc1ccc(N2CCN(c3nc(NCCO)nc(N4CCOCC4)n3)CC2)cc1 | 19.1 | -1.8 | 1.4 | 5.5 | 8.2
O=C(NCc1ccc(Cl)cc1)C(=O)NCC(c1ccco1)N1CCOCC1 (stereo not given) | . | . | 9.1* | . | .
CCc1cccc(OCCCN2C(=O)NC(C)(C)C2=O)c1 | 3.6 | -1.0 | -4.4 | 3.1 | 82.0*
O=C(c1ccc(-c2cccc(Cl)c2)o1)N1CCN(c2ccc([N+](=O)[O-])cc2)CC1 | . | . | 4.7* | . | .
CCOC(=O)c1ccc(N2C(=O)c3n[nH]c(-c4ccco4)c3C2c2cccc([N+](=O)[O-])c2)cc1 (stereo not given) | . | . | -3.8 | . | .
CC(/C=C1\SC(=S)N(NC(=O)c2ccc(C)cc2)C1=O)=C\c1ccccc1 | . | 2.9 | 0.3 | -1.2 | .
CC(C)Nc1cc(N2CCCC2)ccc1[N+](=O)[O-] | . | 0.9 | -2.9 | 0.9 | .
O=C1c2cccc3cccc(c23)C(=O)N1c1cccnc1 | -19.4 | -10.1 | 2.6 | 8.7 | -5.0
CC(=O)c1ccc(NC(=O)CN2C(=O)/C(=C/C(C)=C/c3ccccc3)SC2=S)cc1 | . | . | 8.5* | . | .
CCCC(=O)Nn1cnc2c(c1=O)C1(CCCCC1)Cc1ccccc1-2 | 13.0 | 99.0* | -1.1 | -99.0 | 3.4
Nc1n[nH]c(N)c1N=Nc1ccc(Cl)cc1Cl | . | . | -1.7 | . | .
Fc1ccc(CSc2nnc(-c3cccs3)o2)cc1 | 1.2 | -2.3 | 0.3 | 3.4 | 5.6

Bioassay records as filed in PubChem BioAssay.
